Data taken from PubChem BioAssay (Tox21).
Results filed as inconclusive are left out. The source made the active and inactive calls. Calls follow the shape of the dose curve; as a rule, active = well fitted cell-killing curve with a large enough effect in the repeat runs (not every such curve was filed as active); inconclusive = weak or mixed curves, or effect the other way; inactive = no such curve, though single readings can be large or run the other way.

Assay: qHTS assay to identify small molecule antagonists of the estrogen related receptor signaling pathway with the pleiotropic PPARgamma coactivator (PGC) from Tox21 10K library - cell viability counter screen (AID 1224840); also: nearly all actives have a fitted effect of over 40% in size
Conditions: PGC/ERR reporter cells viability, CellTiter-Fluor, 17.5 h; series mostly up to 92.4 µM; viability change, negative = cytotoxic: at the top concentration
Description: National Center for Advancing Translational Sciences [NCATS]
NIH Chemical Genomics Center [NCGC]
U.S. Environmental Protection Agency [EPA]
National Institutes of Environmental Health Sciences [NIEHS]
National Toxicology Program [NTP]
U.S. Food and Drug Administration [FDA]
Estrogen related receptors (ERRs), the first orphan nuclear receptors discovered, play an important role in the control of cellular energy metabolism. ERRs are required for high-energy production in response to the environmental challenges. The pleiotropic PPARgamma coactivator (PGC) is a major partner of ERR and a key regulator in energy homeostasis. Together they have been implicated in the etiology of metabolic disorders such as Type 2 diabetes and metabolic syndrome. ERR-alpha was also identified as an adverse marker for breast cancer progression; ERR-alpha-positive tumors have a poor prognosis. To screen and to identify environmental compounds that perturb the ERR and PGC/ERR signaling pathways could provide valuable information for potential therapeutic or preventive measures in the treatment of metabolic disease. To differentiate true PGC/ERR antagonists or agonist from cytotoxic substances, the assay is multiplexed with cell viability assay.
Tox21 Assay Protocol Summary:
The PGC/ERR cells were dispensed at 2,000 cells/5 ul/well in 1536-well white plates using a Multidrop dispenser. After the assay plates were incubated at a 37 C/5% CO2 incubator for 6 hours, 23 nL of compounds dissolved in DMSO, positive and negative controls or DMSO only was transferred to the assay plate by a pin tool. The plates were incubated at 37 C for 17.5 hours. 1 ul/well of CellTiter-Fluor reagent was added into the assay plates using a Flying Reagent Dispenser. After 30-minute incubation at 37 C/5% CO2, the fluorescence intensity in the plates was measured using a ViewLux plate reader.
% is scaled to controls: 0 for no effect and ±100 for the full control effect.

| Compound | viability change, negative = cytotoxic |
| --- | --- |
| N#Cc1c(Cl)cccc1Cl | -0.213% (inactive) |
| CCOP(=S)(OCC)Oc1nc(Cl)n(C(C)C)n1 | -1.7% (inactive) |
| CN1CCN(C(=O)O[C@H]2c3nccnc3C(=O)N2c2ccc(Cl)cn2)CC1 | 8.37% [at 42.5 µM] (inactive) |
| COc1ncc(F)c2nc(S(=O)(=O)Nc3c(F)cccc3F)nn12 | 1.19% [at 42.5 µM] (inactive) |
| CC1=C(C(=O)O)N2C(=O)[C@@H](N)[C@H]2SC1 | -5.15% [at 19 µM] (inactive) |
| O=[N+]([O-])c1ccc2c3c(cccc13)CC2 | -8.01% (inactive) |
| CCCCOC(=O)c1ccccc1C(=O)O | 3.27% (inactive) |
| C1CCC(C2CCCCC2)CC1 | -8.94% (inactive) |
| CNC(=O)O/N=C(\C)SC | 5.97% (inactive) |
| CCCSC(=O)N(CCC)CCC | -1.33% (inactive) |
| O=C(NCO)NCO | 0.837% (inactive) |
| CCNc1nc(NC(C)C)nc(OC)n1 | 1.63% (inactive) |
| CCC(=O)c1ccccc1 | 5.38% (inactive) |
| BrCCCCCCBr | -3.32% (inactive) |
| O=[N+]([O-])c1cc(Cl)c(Cl)c(Cl)c1 | 5.61% (inactive) |
| CN1CCC(O)(c2ccc(F)cc2)C(C(=O)c2ccc(F)cc2)C1 (stereo not given) | 0.137% [at 42.5 µM] (inactive) |
| CCN(CC)C(C)C(=O)c1ccccc1 (stereo not given) | -1.86% [at 42.5 µM] (inactive) |
| CCOP(=O)(OCC)OP(=O)(OCC)OCC | 0.687% (inactive) |
| CCC(Cl)[N+](=O)[O-] (stereo not given) | 0.849% (inactive) |
| Cc1coc2c1CCC(C)C2 (stereo not given) | 2.59% (inactive) |

| Compound | viability change, negative = cytotoxic |
| --- | --- |
| CC1=NNC(=O)N(/N=C/c2cccnc2)C1 | 1.42% (inactive) |
| CCCCOC(=O)c1ccccc1N | -25.5% (inactive) |
| [As]#[In] | 4.22% (inactive) |
| CCc1cc2c(s1)-n1c(C)nnc1CN=C2c1ccccc1Cl | 1.46% [at 42.5 µM] (inactive) |
| CCCSC(=O)Cl | 7.23% (inactive) |
| COc1cc(C[C@@H](C)N)c(OC)cc1C | 0.252% (inactive) |
| COP(=S)(OC)Oc1c(Cl)cc(C)cc1Cl | 0.0385% (inactive) |
| CC(=O)CCc1ccc2c(c1)OCO2 | 2.51% (inactive) |
| N#CCNCC#N | -0.666% (inactive) |
| CC(C)(C)C(=O)C(Oc1ccc(Cl)cc1)n1cncn1 (stereo not given) | -13% (inactive) |
| CC(C(O)c1ccccc1)N(C)C/C=C/c1ccccc1 (stereo not given) | 0.0037% [at 42.5 µM] (inactive) |
| CCCSP(=O)(OCC)Oc1ccc(Br)cc1Cl (stereo not given) | -3.75% [at 42.5 µM] (inactive) |
| CCOc1nc(C(Cl)(Cl)Cl)ns1 | 0.712% (inactive) |
| O=c1oc2ccccc2c(O)c1C1CCCc2ccccc21 (stereo not given) | -7.55% (inactive) |
| O=C1OC(c2ccc(O)c(S(=O)(=O)O)c2)(c2ccc(O)c(S(=O)(=O)O)c2)c2c(Br)c(Br)c(Br)c(Br)c21 | 9.27% [at 42.5 µM] (inactive) |
| C#CCN1C(=O)COc2cc(F)c(N3C(=O)C4=C(CCCC4)C3=O)cc21 | -2.96% (inactive) |
| CNC(=O)N(C)c1nc2ccccc2s1 | -6.14% (inactive) |
| CCOC(=O)/C=C(C)/C=C/C[C@@H](C)CCCC(C)C | 1.79% (inactive) |
| CCCCOC(=O)[C@@H](C)Oc1ccc(Oc2ccc(C#N)cc2F)cc1 | -9.94% (inactive) |
| COC(=O)C1=CCCN(C)C1 | -1.02% [at 42.5 µM] (inactive) |
